ALOX15B inhib – qHTS Assay for Inhibitors of 15-hLO-2 (15-human lipoxygenase 2) | purified 15hLO-2, xylenol orange hydroperoxide absorbance | Potency, µM (doses to about 57.1 µM), without a hit: top-dose activity change, negative = inhibition, usual class: inhibitors | hit rate 0.56% among 110,000 | Polyunsaturated fatty acid lipoxygenase ALOX15B (Homo sapiens), O15296; note: % is set by controls: 0 for no effect and ±100 for the full control effect; nearly all actives have a fitted effect of over 60% in size
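Purified human 15hLO-2 (50 nM) preincubated 15 min with compound, then 45 uM arachidonic acid for 90 min at RT in 25 mM Hepes pH 7.5, 0.01% Triton X-100. Hydroperoxide detected by Fe-xylenol orange; 573/405 nm absorbance ratio.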
Casp1 inh – qHTS Assay for Allosteric/Competitive Inhibitors of Caspase-1; P29466; Caspase-1 enzyme, Ac-WEHD-AFC fluorogenic rate; Potency, µM (titrated, usually from 57.5 µM), for inactives: at the top dose activity change, negative = inhibition, usual class: inhibitors; hit rate 0.03% among 75,000; AID 900, 2007;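 note: plate controls were vehicle for no effect and no substrate for full effect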
Target sequence (P29466 120-297 limits assumed): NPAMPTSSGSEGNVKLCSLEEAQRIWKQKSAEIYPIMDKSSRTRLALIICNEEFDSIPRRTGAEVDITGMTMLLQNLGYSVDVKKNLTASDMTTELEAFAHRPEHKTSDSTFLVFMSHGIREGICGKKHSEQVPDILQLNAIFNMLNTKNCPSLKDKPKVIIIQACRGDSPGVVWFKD
Target sequence (P29466 317-404 limits assumed): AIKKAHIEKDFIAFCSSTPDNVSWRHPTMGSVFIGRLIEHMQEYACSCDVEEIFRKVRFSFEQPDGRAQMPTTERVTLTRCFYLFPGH
HEK293 cAMP ctrl – qHTS Assay for Agonists of the Thyroid Stimulating Hormone Receptor: Activators of Intracellular cAMP Concentrations in Parental HEK 293; parental HEK293 CNG cAMP sensor, membrane potential fluorescence; Potency, µM (top dose mostly 57.1 µM), for inactives: top-dose activation, hits mostly activators; hit rate 2.5% among 73,000; AID 938, 2007; note: % of control where 0% means no effect; nearly all actives have a fitted effect of over 55% in size
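Counterscreen for endogenous-receptor signalling: CNG-channel HEK 293 cells report cAMP rise by membrane depolarization. After 60 min dye equilibration with 100 uM RO 20-1724, compounds incubated 30 min before bottom-read fluorescence at 590 nm.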
Caspase-7 inhib – qHTS Assay for Allosteric/Competitive Inhibitors of Caspase-7; recombinant caspase-7, Ac-DEVD-AFC fluorescence rate; Potency, µM (highest dose often 57.5 µM), for inactives: at the highest dose activity change, negative = inhibition, most hits filed as inhibitors; hit rate 0.02% among 75,000; P55210; active = well fitted inhibition curve with a large enough effect in the main read-out, with a control signal flat, not every such curve was filed as active; inconclusive = small, poorly fitted or top-dose-only effect, or a change in a side signal; note: % of control where 0% means no effect
ALOX15 inhib – qHTS Assay for Inhibitors of 15-hLO (15-human lipoxygenase) | purified 15hLO-1, xylenol orange hydroperoxide absorbance | Potency, µM (titrated, usually from 57.1 µM), inactives show top-dose activity change, negative = inhibition, actives largely listed as inhibitors | hit rate 1.4% among 74,000 | AID 887, 2007; note: % is set by controls: 0 for no effect and ±100 for the full control effect; nearly all actives have a fitted effect of over 55% in size
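40 nM 15hLO-1 + cpd, 15 min RT; start w/ 50 uM AA (final), 6 min RT; stop/detect w/ 200 uM XO + 300 uM Fe(II) in 50 mM H2SO4, 30 min; A573/A405. Buffer 25 mM Hepes pH 7.5, 0.01% Triton X-100. No-enzyme wells as negative control.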
TSHR agonist – qHTS Assay for Agonists of the Thyroid Stimulating Hormone Receptor; Thyrotropin receptor (Homo sapiens), P16473; Potency, µM (highest dose often 57.1 µM), without a hit: at the top dose activation, most hits filed as activators; hit rate 0.48% among 73,000; HEK293-CNG-TSHR cells (CNG channel as cAMP sensor), membrane potential dye, cAMP; active = well fitted activation curve with a large enough effect in the main read-out, with a control signal flat, not every such curve was filed as active; inconclusive = small, poorly fitted or top-dose-only effect, or a change in a side signal; inactive = no such curve, though single readings can be large or run the other way; % of control where 0% means no effect;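 note: the control signal comes from parental cells without the receptor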
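HEK 293 cells stably expressing TSHR and a modified CNG channel, with CNG-only parental cells as counterscreen, were preloaded 60 min at room temperature with membrane potential dye containing 100 uM RO 20-1724. Compound exposure was 30 min, and depolarization was read as fluorescence at 590 nm.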
The depositor's hits bear a star; [ ] = another dose, or the depositor's remark. A selection: hits, their analogues and other compounds. The true share with any hit is near 3%. Unless noted, calls come from the whole dose curve; as a rule, active = well fitted curve in the direction sought with a large enough effect; inconclusive = small, poorly fitted or top-dose-only effect, or another doubt; inactive = no such curve, though single readings can be large; an effect the other way counts as inactive or inconclusive. Potency is the fitted concentration of half-maximal effect.

How did CO[C@@H]1COC(=O)C/C=C\[C@H](C)[C@H](OC)COC(=O)[C@H](C)NC(=O)C/C=C\[C@H]1C do in these assays?
Casp1 inh: -1%[11.5 µM]; HEK293 cAMP ctrl: -5%[11.4 µM]; Caspase-7 inhib: 0%[11.5 µM]; ALOX15 inhib: 1%[11.4 µM]; TSHR agonist: -2%[11.4 µM]

How did CC(C)C12CC[C@@]3(CC[C@H]4[C@@](C)(CCC[C@]4(C)C(=O)O)[C@@H]3C1)[C@@H](CN)C2 do in these assays?
ALOX15B inhib: -8%[11.4 µM]; Casp1 inh: 2%[11.5 µM]; HEK293 cAMP ctrl: 4%[11.4 µM]; Caspase-7 inhib: -2%[11.5 µM]; ALOX15 inhib: 12%[11.4 µM]; TSHR agonist: 4%[11.4 µM]

How did Cc1c(C(=O)NC(=S)Nc2ccc(NC(=O)c3cccs3)cc2)oc2ccccc12 do in these assays?
ALOX15B inhib: 7.9µM*

How did CCc1nc(C)cn1S(=O)(=O)c1ccc(Cl)c(Cl)c1Cl do in these assays?
ALOX15B inhib: 6%; Casp1 inh: -1%; HEK293 cAMP ctrl: 25µM*; Caspase-7 inhib: 0%; ALOX15 inhib: -5%; TSHR agonist: inconclusive

Results for CCOC(=O)N1CCN(c2ccc(C(=O)c3cccc(F)c3)cc2)CC1 ?
ALOX15B inhib: -1%; Casp1 inh: inconclusive; HEK293 cAMP ctrl: 20µM*; Caspase-7 inhib: -21%; ALOX15 inhib: -11%; TSHR agonist: inconclusive

Results for CN1/C(=C\C(=O)c2ccco2)C(C)(C)c2ccccc21 ?
ALOX15B inhib: -24%; HEK293 cAMP ctrl: 20µM*; Caspase-7 inhib: inconclusive; ALOX15 inhib: -23%; TSHR agonist: inconclusive

What do the screens show for `NCCCCCc1nnc(SCC(=O)Nc2cccc(Cl)c2)o1`?
ALOX15B inhib: 12%; Casp1 inh: -3%; HEK293 cAMP ctrl: 4%; Caspase-7 inhib: -1%; ALOX15 inhib: 5%; TSHR agonist: 16µM*

Results for COC(=O)[C@@]1(Cc2ccc(F)cc2)[C@H]2c3cc(C(=O)N(C)C)n(CC4CC4)c3C[C@H]2CN1C(=O)c1ccccc1 ?
ALOX15B inhib: 5%; Casp1 inh: -3%; HEK293 cAMP ctrl: 6.3µM*; Caspase-7 inhib: -6%; TSHR agonist: inconclusive

Results for COc1cc(NC(=O)C2COc3ccccc3O2)c(OC)cc1Cl (stereo not drawn) ?
ALOX15B inhib: -1%; Casp1 inh: -2%; HEK293 cAMP ctrl: 16µM*; Caspase-7 inhib: -3%; ALOX15 inhib: -20%; TSHR agonist: inconclusive

How did NC(=O)NCCC1=CCCCC1 do in these assays?
ALOX15B inhib: 0%

How did O=C(c1ccncc1)N1CCN(C(=O)c2ccco2)CC1 do in these assays?
ALOX15B inhib: 1%; Casp1 inh: 0%; HEK293 cAMP ctrl: -1%; Caspase-7 inhib: -1%; ALOX15 inhib: 5%

What do the screens show for `CCOC(=O)O[C@@H](C)OC(=O)[C@@H]1N2C(=O)[C@@H](NC(=O)[C@@H](N)c3ccccc3)[C@H]2SC1(C)C`?
ALOX15B inhib: 21%[25.6 µM]; Casp1 inh: -3%[25.7 µM]; HEK293 cAMP ctrl: inconclusive; Caspase-7 inhib: 3%[25.7 µM]; ALOX15 inhib: 2%[25.6 µM]; TSHR agonist: inconclusive

What do the screens show for `CC(C)(c1cc(Br)c(O)c(Br)c1)c1cc(Br)c(O)c(Br)c1`?
ALOX15B inhib: inconclusive; Casp1 inh: inconclusive; HEK293 cAMP ctrl: inconclusive; Caspase-7 inhib: -10%; ALOX15 inhib: 2.5µM*; TSHR agonist: inconclusive

Results for CCCC[C@@H]1C[C@H]1C(NC(=O)c1ccccc1)c1ccccc1 (stereo partly drawn) ?
ALOX15B inhib: 5%; Casp1 inh: 1%; HEK293 cAMP ctrl: 13µM*; Caspase-7 inhib: -2%; TSHR agonist: inconclusive

What do the screens show for `O=C1NC(c2cccs2)Nc2sc3c(c21)CCCC3` (stereo not drawn)?
ALOX15B inhib: -24%; Casp1 inh: 2%; HEK293 cAMP ctrl: 3%; Caspase-7 inhib: 0%; ALOX15 inhib: 25µM*; TSHR agonist: -3%

From PubChem BioAssay
